Hit rate of the full screen: of about 420,000 compounds, about 50,000 (12%) were called active. About 26% were inconclusive and are not listed. Calls follow the shape of the dose curve; as a rule, active = well fitted inhibition curve with a large enough effect; inconclusive = small, poorly fitted or top-dose-only effect; inactive = flat fitted curve, though single readings scatter. Shown is part of a subset that was picked to be rich in actives. Entries that show only a call come without a potency.
Test: qHTS for Inhibitors of human tyrosyl-DNA phosphodiesterase 1 (TDP1): qHTS in cells in presence of CPT; also: nearly all actives have a fitted effect of over 55% in size
Settings: chicken DT40 Tdp1-/-;hTDP1 cells + 20 nM CPT, ATP luminescence, 48 h; series mostly up to 46.2 µM
In short: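 Cell growth measured by CellTiter-Glo luminescence after a minimum 48 h, 37 C compound exposure with 20 nM CPT in Tdp1-knockout DT40 cells stably expressing hTDP1, seeded 400/well; qHTS titration format.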
Potency is read from the fitted curve at half-maximal effect.

Row | SMILES | Potency
1 | COc1ccc(CCNC(=O)Cc2ccc(C)cc2)cc1OC | inactive
2 | Cc1nnc(C(=O)NC(C)(C)c2nc(C(=O)NCc3ccc(F)cc3)c(O)c(=O)n2C)o1 | inactive
3 | O=C(C[C@H]1C[C@H]2c3cc(NS(=O)(=O)c4ccc(F)cc4)ccc3O[C@H]2[C@H](CO)O1)NCc1cc(F)ccc1F | 16.4 µM (active)
4 | Cc1cc(C)nc(Nc2n[nH]c(-c3ccccc3N)n2)n1 | inactive
5 | CCc1nccn1CCC(=O)N1CCCC(N2CCN(c3ccccc3F)CC2)C1 (configuration not stated) | inactive
6 | CCc1ccccc1OCCSc1nc(-c2cccs2)nc2cc(=O)[nH]n12 | inactive
7 | C/C(=N\NC(=O)COc1ccc(C)cc1[N+](=O)[O-])c1ccc2c(c1)OCCO2 | inactive
8 | CN(c1ccccc1)c1nc(N)c([N+](=O)[O-])c(NCc2ccco2)n1 | inactive
9 | COc1ccccc1N1CCN(Cc2ccc(OC)c3ccccc23)CC1 | 16.4 µM (active)
10 | Cc1ccc(-c2onc(C)c2C)cc1S(=O)(=O)Nc1ccccn1 | inactive
11 | COc1ccc(/C=C/C(=O)NC(=S)N2CCCC(C(N)=O)C2)cc1 (configuration not stated) | inactive
12 | S=C(Nc1ccc2c(c1)OCO2)N1CCCC1 | inactive
13 | Cc1c(S(=O)(=O)NCc2ccccc2)c(=O)n(C)c(=O)n1C | inactive
14 | Cc1ccc(NC(=O)c2cc3ccccc3o2)cc1 | inactive
15 | Cc1cc(C)cc(NC(=O)CN2C(=O)c3ccccc3C2=O)c1 | inactive
16 | Cn1nccc1C(=O)NC1CCCc2c1cnn2-c1ccc(F)cc1F (configuration not stated) | 1.46 µM (active)
17 | CCC(C)[C@@H](C(=O)N1CCNCC1)n1cc(CCCCN)nn1 (some centres not stated) | inactive
18 | COC(=O)[C@H](Cc1ccccc1)NC(=O)Nc1ccc(OC)cc1 | inactive
19 | O=C1NC[C@H](CCCCN2C[C@H](Cc3ccccc3)N(Cc3ccccc3)C(=O)C2=O)N(CCc2ccc(O)cc2)C1=O | inactive
20 | COC(=O)C1=C(c2ccccc2)c2ccccc2S(=O)(=O)N1CC(=O)Nc1ccccc1C(F)(F)F | inactive
21 | CCCCNC(=O)N1CCCC(N(C)CCc2ccc(OC)c(OC)c2)C1 (configuration not stated) | inactive
22 | CCSc1nc(O)c(C(c2cccc(OC)c2)c2c(O)nc(SCC)[nH]c2=O)c(=O)[nH]1 | inactive
23 | COCCCNC(=O)Cc1ccc(-n2c(C)nc3cccnc32)cc1 | inactive
24 | COc1ccc(NC(=O)N2CCCn3nc(C)cc32)cc1OC | inactive
25 | CN1CCN(S(=O)(=O)c2ccc(N3CCN(c4ccccc4O)CC3)c([N+](=O)[O-])c2)CC1 | 23.1 µM (active)
26 | Brc1ccccc1C1N=C(c2ccccc2)NO1 (configuration not stated) | inactive

Row | SMILES | Potency
27 | Cc1[nH]n(-c2ccccc2)c(=O)c1CCOC(=O)c1ccc(C(F)(F)F)cc1 | inactive
28 | COc1cc(/C=N\NC(=O)CNC(=O)c2cccc([N+](=O)[O-])c2)ccc1O | inactive
29 | CCCCN1CC(CO)Oc2cccc(F)c2S1(=O)=O (configuration not stated) | inactive
30 | CCOc1ccc(CCNC(=O)CSc2cc(=O)n(C)c3ccc(Cl)cc23)cc1OCC | 18.4 µM (active)
31 | COc1cc(OC)cc(-c2c(-c3cccs3)c3cc(-c4ccc(OC)nc4)ccc3n2C)c1 | 20.6 µM (active)
32 | Cc1ccc(-c2nnc(Nc3ccc(C(=O)N(C)C)cc3)c3ccccc23)cc1S(N)(=O)=O | inactive
33 | CC(Oc1ccccc1)C(=O)NN1Cc2ccccc2C1=N (configuration not stated) | inactive
34 | Cc1ccc(N2CCN(C3=NC(=O)/C(=C\c4cccs4)S3)CC2)cc1 | inactive
35 | CC1=NOC(=O)/C1=C\c1ccccc1 | inactive
36 | CC(C)n1c(-c2cccs2)nc2ccccc21 | inactive
37 | Cc1cc(C)nc(SCc2cn3c(C)cc(C)nc3n2)n1 | inactive
38 | CCOc1ccc(CNC(=O)c2ccc3c(c2)nnn3C2CCCC2)cc1 | inactive
39 | Cc1ccccc1N1CCN(C2CCCN(C(=O)c3ocnc3C)C2)CC1 (configuration not stated) | inactive
40 | O=C(Nc1ccccc1)Oc1cccc2cccnc12 | 0.651 µM (active)
41 | CCOc1ccc(N(CC)C(=O)C2CCN(S(=O)(=O)c3cccc4nonc34)CC2)cc1 | inactive
42 | N#CC(Cc1cc2ccccc2n1S(=O)(=O)c1ccccc1)OCc1ccccc1 (configuration not stated) | inactive
43 | CC(C)(C)NC(=O)COC(=O)c1cc(Br)ccc1Cl | inactive
44 | CC(=O)C1=C(C)NC(=O)NC1c1cc(Br)ccc1OCC#N (configuration not stated) | inactive
45 | Cc1ccc(F)c(NC(=O)CCOc2ccccc2C)c1 | inactive
46 | COC(=O)c1ccc(/C=N/OCC(=O)Nc2cc(F)ccc2F)cc1 | inactive
47 | COCCN1C2=C(COC(C)(C)C2)C(=S)NC1c1ccccc1 (configuration not stated) | inactive
48 | O=C1c2ccccc2C(=O)c2c1cccc2N1CCN(CCO)CC1 | inactive
49 | CN1/C(=C\C(=O)c2cccnc2Cl)C(C)(C)c2ccccc21 | 20.6 µM (active)
50 | NC(=O)c1c(NC(=O)c2ccccc2)sc2c1CCCC2 | inactive
51 | Cn1c(=O)c(=O)n(C)c2cc(S(=O)(=O)NCCN3CCN(c4ccccc4F)CC3)ccc21 | inactive
52 | COc1ccccc1CNCc1ccc(C(=O)O)s1 | inactive

Row | SMILES | Potency
53 | O=C(c1ccco1)N1CCN(C(=O)C2CCCN(S(=O)(=O)c3cccc4nsnc34)C2)CC1 (configuration not stated) | inactive
54 | COc1ccc(CN2C(=O)C(CC(=O)NCCCCc3ccccc3)CC(C(=O)N3CCOCC3)=C2C)cc1 (configuration not stated) | inactive
55 | COc1ccc(NC(=O)C/C(C)=N/NC(=O)c2cnccn2)cc1Cl | inactive
56 | Cc1cccc(NC(=O)Cn2c(C(F)(F)F)nc3ccccc32)c1C | inactive
57 | N#Cc1c(N)sc2c1CCN(C(=O)OCc1ccccc1)C2 | inactive
58 | COC(=O)Cn1cc(/C=C/[N+](=O)[O-])c2ccccc21 | 10.3 µM (active)
59 | COc1ccccc1CCC(=O)OCC(=O)N1CCN(S(=O)(=O)c2ccc(C)cc2C)CC1 | 25.9 µM (active)
60 | Cc1cc(OCc2ccc(C(=O)Nc3ccc(C(=O)O)cc3)o2)ccc1Cl | inactive
61 | Cc1cc(C)nc(/N=C2\NC(=O)CC(C(=O)O)N2c2ccc(Cl)cc2Cl)n1 (configuration not stated) | inactive
62 | CCCn1nnnc1NCc1ccc(OC)cc1 | inactive
63 | CCOc1ccccc1N(CC(=O)Nc1ccccc1C(=O)OC)S(C)(=O)=O | inactive
64 | O=C(Nc1cccc(F)c1)[C@@H]1CCCN1 | inactive
65 | COc1cc(C=O)c(Br)cc1OCC(=O)NCc1ccccc1 | inactive
66 | O=C(O)Cc1ccc(NCc2ccccc2Cl)cc1 | inactive
67 | Nc1ccccc1C(=O)NC1CCCCNC1=O (configuration not stated) | inactive
68 | O=C(c1ccc(Cl)nc1)N1CCN(S(=O)(=O)c2ccc3c(c2)OCCO3)CC1 | inactive
69 | Cc1ccc(-c2n[nH]c(=S)n2/N=C/c2cc3c(cc2[N+](=O)[O-])OCO3)cc1 | inactive
70 | CCOC(=O)C1=CN(Cc2ccc(Br)cc2)S(=O)(=O)NC1C (configuration not stated) | inactive
71 | COc1ccccc1CNC(=O)COC(=O)c1sc(C)nc1C | inactive
72 | CC(=O)N1CCN(C(=O)Nc2cccc(C(F)(F)F)c2)CC1 | inactive
73 | Cc1cc2c(C)nc(N/N=C/c3ccccc3)nc2o1 | inactive
74 | O=c1[nH]c(CSc2ncc(-c3ccc(F)cc3)n2Cc2ccco2)nc2ccccc12 | 18.4 µM (active)
75 | NC(=O)C1(Nc2ccccc2Cl)CCCC1 | inactive
76 | O=C(Nc1ccc(S(=O)(=O)Nc2nccs2)cc1)c1cccc(S(=O)(=O)N2CCOCC2)c1 | inactive
77 | O=S(=O)(c1ccc(F)cc1)n1ccc(-c2cnc(-c3ccccc3)s2)n1 | inactive
78 | CCOc1ccccc1-c1nc(CN2CCC(C(=O)N3CCOCC3)CC2)c(C)o1 | inactive

Row | SMILES | Potency
79 | Cc1cccc(NC(=O)C2CCN(S(=O)(=O)c3cccc4cccnc34)CC2)c1 | inactive
80 | CCCCNC(=O)Nc1c(C)cc(SC#N)cc1C | 18.4 µM (active)
81 | c1ccc2c(CCN3CCNC[C@H]3Cc3cccc4ccccc34)cccc2c1 | 20.6 µM (active)
82 | O=C(NCCc1ccccc1)C1CC1 | inactive
83 | O=C(Cn1cnc2cc([N+](=O)[O-])ccc2c1=O)NC(=O)NCc1ccccc1 | inactive
84 | Cc1ccc(CNC(=O)CC(NC(=O)c2ccccc2)c2ccccc2)cc1 (configuration not stated) | inactive
85 | COC(=O)c1cccc(-n2[nH]nnc2=S)c1 | inactive
86 | CC(=O)c1nn(-c2cccc(C(F)(F)F)c2)c(=O)[nH]c1=O | inactive
87 | Cc1cc(C)n(CCC(=O)N2CCN(S(=O)(=O)c3ccc(C)c(C)c3)CC2)n1 | inactive
88 | Cc1ccc(Oc2nc3ccccc3n3c(C)nnc23)cc1 | inactive
89 | COc1ccc(-n2c(SCC(=O)Nc3sc4c(c3C#N)CCCC4)nnc2-c2ccc(O)cc2)cc1 | inactive
90 | COCCNc1ccc(-c2n[nH]c(=O)c3ccccc23)cc1[N+](=O)[O-] | 14.6 µM (active)
91 | COc1cc(OC)c(NC(=O)c2nc(-c3ccncc3)no2)cc1Cl | inactive
92 | c1ccc(CNc2ncncc2-c2cccnc2)cc1 | inactive
93 | CC(=O)Nc1ccc(OC(=O)COc2ccc(Br)cc2)cc1 | inactive
94 | CC1CN(C(=S)Nc2cccc(F)c2)CC(C)O1 (configuration not stated) | inactive
95 | Cc1nn(-c2ncccn2)c2c1C(=O)CC(C)(C)C2Br (configuration not stated) | 20.6 µM (active)
96 | CCOc1ccc(NC(=O)CC2C(=O)N(c3cccc(OC)c3)C(=O)N2C2CCCCC2)cc1 (configuration not stated) | inactive
97 | O=C(Cc1ccc([N+](=O)[O-])cc1)N/N=C/c1ccco1 | inactive
98 | Cc1nn(CC(=O)N2CCN(c3cccc(C(F)(F)F)c3)CC2)c(=O)c2cc3sccc3n12 | inactive
99 | COc1ccc(-c2sc3ccccc3c2-c2ccc(OCCN3CCOCC3)cc2)cc1 | 14.6 µM (active)
100 | COc1ccc(NS(=O)(=O)c2ccc(Oc3c(C#N)cccc3C#N)cc2)cc1 | 10.3 µM (active)
101 | CC(C)(O)C1=C[N+](=O)CC=C1 | inactive
102 | O=C(/C=C/c1ccccc1)c1ccccc1O | 10.3 µM (active)

Reference: PubChem BioAssay AID686979 (National Center for Advancing Translational Sciences (NCATS), 2013)
